Measurements as given in PubChem BioAssay (NCATS).
Results filed as inconclusive are left out. Where a call stands in place of a potency, no number is given. Calls of active or inactive are those of the source. Unless noted, calls come from the whole dose curve.

How the values were obtained:
[1] = Primary qHTS for inhibitors of SARS-S pseudo-typed particle cell entry (AID 1479145); conditions: outcome: dose series up to 57.1 µM unless noted; note: nearly all actives have a fitted effect of over 45% in size
[2] = Primary qHTS for Huh7 cytotoxicity: counterscreen for inhibitors of MERS-S pseudotyped particle cell entry (AID 1479147); conditions: outcome: dose series up to 57.1 µM unless noted
[3] = Primary qHTS for inhibitors of MERS-S pseudo-typed particle cell entry (AID 1479149); conditions: outcome: dose series up to 57.1 µM unless noted; note: nearly all actives have a fitted effect of over 60% in size
[4] = Primary qHTS for Vero E6 cytotoxicity: counterscreen for inhibitors of SARS-S pseudo-typed particle cell entry (AID 1479150); conditions: outcome: dose series up to 57.1 µM unless noted
[5] = Cytotoxicity counterscreen for inhibitors of SARS-CoV-2 cell entry (AID 1645845); conditions: outcome: dose series up to 57.1 µM unless noted; note: nearly all actives have a fitted effect of over 50% in size
In short: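 After a 15 min room-temperature ATPLite 1step step, luminescence reflected ATP remaining in HEK293-ACE2 cells exposed to compound for 1 h plus 48 h at 37 C, with percent activity set by cell and no-cell controls.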

[6] = target: Nuclear receptor subfamily 1 group I member 3 (Homo sapiens) (UniProt Q14994); test: Primary qHTS for antagonist of constitutive androstane receptor (CAR) against the NCATS DSHEA and TCM libraries (AID 1794836; active = well fitted curve in the direction sought with a large enough effect; an effect the other way counts as inactive or inconclusive)
In short: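 HepG2 cells stably carrying hCAR and a CYP2B6 luciferase reporter (2,500 cells/well) attached for 5 h, then received compounds with 48 uM CITCO for 24 h at 37C. ONE-Glo luminescence read antagonism; CellTiter-Fluor (405/540 nm) gave viability.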

[7] = KB-8-5-11 P-gp reporter qHTS against the NCATS DSHEA and TCM libraries (AID 1919977; active = well fitted curve in the direction sought with a large enough effect; an effect the other way counts as inactive or inconclusive)
In short: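 Cells were seeded, allowed ~4 h to attach, dosed by pin tool (substance titrations), incubated ~72 h at 37C, then lysed with CellTiter-Glo for 30 min at room temperature before luminescence reading.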

[8] = target: Peroxisome proliferator-activated receptor delta (Homo sapiens) (UniProt Q03181); test: qHTS assay for small molecule agonists of peroxisome proliferator-activated receptor delta signaling (AID 588534)
In short: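 EC50 and efficacy values derive from Hill fits of a concentration series in a beta-lactamase reporter cell assay. Exposure is 18 hrs at 37 C, with CCF4 fluorescence as the readout.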

[9] = target: Thyroid hormone receptor beta (Homo sapiens) (UniProt P10828); test: qHTS assay for small molecule agonists of thyroid hormone receptor beta signaling (AID 588545)
In short: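 Efficacy and EC50 values derive from Hill fits of qHTS titration data, normalized to 10 nM T3 and DMSO-only wells. HEK 293 reporter cells were stimulated for 18 hrs at 37 C, with beta-lactamase activity measured by CCF4 fluorescence.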

[10] = qHTS assay for small molecule agonists of the antioxidant response element (ARE) signaling pathway (AID 651741; active = well fitted activation curve with a large enough effect in the signal ratio; the % refers to the signal ratio)
In short: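 Beta-lactamase reporter expression driven by the antioxidant response element in HepG2 cells was detected by fluorescence with LiveBLAzer B/G FRET substrate (2 h, room temperature) following 16 h compound treatment at 37 C.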

[11] = Primary qHTS to identify inhibitors of SARS-CoV-2 cell entry (AID 1645846); conditions: SARS-CoV-2 pseudovirus cell entry assay, luminescence; activity change, negative = inhibition: at 57.1 µM (top of the series) unless noted; note: nearly all actives have a fitted effect of over 45% in size
In short: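 Data are normalized to wells receiving SARS-CoV-2-S pseudoparticles and those given bald particles. Entry signal was luciferase luminescence in stable hACE2 Expi293F cells, 48 hr post-infection, after 1 hr compound pretreatment.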

[12] = qHTS profiling for inhibitors of Plasmodium falciparum (3D7) proliferation (AID 743322; call rule not given here;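 note: infected erythrocytes exposed to compound for 72 h before lysis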); conditions: P. falciparum 3D7 proliferation; at 28.7 µM (top of the series)
In short: (§1)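 Parasite DNA was quantified by SYBR Green I fluorescence (ex 485, em 535 nm) after overnight lysis in saponin/Triton buffer at room temperature. Cultures at 0.3% parasitemia and 2.5% hematocrit were first exposed to compound for 72 h at 37 C; signals were normalised to artemisinin (0.29 uM) and vehicle wells.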

[13] = qHTS profiling for inhibitors of Plasmodium falciparum (DD2) proliferation (AID 743323; call rule not given here); conditions: lower = more inhibition; at 28.7 µM (top of the series)
In short: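 SYBR Green fluorescence (ex 485, em 535 nm) of lysed cultures gives parasite DNA content; wells normalized to artemisinin (0.29 uM) and DMSO controls. Infected red cells: 0.3% parasitemia, 2.5% hematocrit, 72 h, 37 C.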

[14] = qHTS profiling for inhibitors of Plasmodium falciparum (HB3) proliferation (AID 743324; active = well fitted curve in the direction sought with a large enough effect; an effect the other way counts as inactive or inconclusive); conditions: Plasmodium falciparum HB3 blood-stage proliferation; at 28.7 µM (top of the series)
In short: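 SYBR Green fluorescence (485 ex/535 em) of lysed cultures, incubated overnight at room temperature in the dark, quantifies parasite DNA. Infected erythrocytes at 0.3% parasitemia and 2.5% hematocrit were exposed 72 h; values normalized to DMSO and 0.29 uM artemisinin controls.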

[15] = qHTS profiling of the MIPE4 collection as inhibitors of Plasmodium falciparum (3D7) proliferation (AID 743344; call rule not given here); conditions: P. falciparum 3D7 in erythrocytes, SYBR Green DNA fluorescence, 72 h; at 28.5 µM (top of the series)
In short: as §1

[16] = qHTS profiling of the MIPE4 collection as inhibitors of Plasmodium falciparum (DD2) proliferation (AID 743345; call rule not given here); conditions: P. falciparum Dd2 in erythrocytes, SYBR Green DNA, 72 h; at 28.5 µM (top of the series)
In short: as §1

[17] = qHTS profiling of the MIPE4 collection as inhibitors of Plasmodium falciparum (DD2) proliferation (Rep 2) (AID 743346; call rule not given here); conditions: P. falciparum Dd2 in erythrocytes, SYBR Green DNA, 72 h; at 28.5 µM (top of the series)
In short: as §1

[18] = target: Glutathione peroxidase 1 (Homo sapiens) (UniProt P07203); test: Primary qHTS Assay for Inhibitors of Recombinant Selenoprotein Glutathione Peroxidase 1 (GPX1) (AID 1845191; active = well fitted curve in the direction sought with a large enough effect; an effect the other way counts as inactive or inconclusive; note: nearly all actives have a fitted effect of over 65% in size; note: potency is the fitted concentration of half-maximal effect)
In short: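 GPX1 10 nM, GR 100 nM, GSH 1 mM, NADPH 0.5 mM, CHP 0.5 mM (final). 30-min cpd preincubation, RT. Ex340/Em450 read t=0, t=15 min.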

[19] = target: Phospholipid hydroperoxide glutathione peroxidase GPX4 (Homo sapiens) (UniProt P36969); test: Primary qHTS Assay for Inhibitors of Recombinant Selenoprotein Glutathione Peroxidase 4 (GPX4) (AID 1845192; active = well fitted curve in the direction sought with a large enough effect; an effect the other way counts as inactive or inconclusive; note: nearly all actives have a fitted effect of over 65% in size; note: potency is the fitted concentration of half-maximal effect)
In short: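 qHTS, GR-coupled: GPX4 200 nM + cpd 30 min RT → GSH 1 mM, NADPH 0.5 mM, GR 100 nM → CHP 0.5 mM start; fluor 340/450 at t0 and t15 min; no-enzyme wells as control.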

[20] = target: Bile acid receptor (Homo sapiens) (UniProt Q96RI1); test: qHTS assay for small molecule agonists of farnesoid X receptor signaling (AID 588527); conditions: HEK293T FXR-UAS-bla, beta-lactamase ratio, 16 h; stronger effect = higher value
In short: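 FXR-UAS-bla HEK293T, 10% dialyzed FBS; cpds up to 92 uM titration, 16 h 37 C; CCF4 dye 2 h RT; fluorescence. Normalized to chenodeoxycholic acid 100 uM (100%) and DMSO (0%); Hill fit gives EC50, efficacy.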

Chain of Glutathione peroxidase 1 (Homo sapiens) (P07203 whole entry, looked up): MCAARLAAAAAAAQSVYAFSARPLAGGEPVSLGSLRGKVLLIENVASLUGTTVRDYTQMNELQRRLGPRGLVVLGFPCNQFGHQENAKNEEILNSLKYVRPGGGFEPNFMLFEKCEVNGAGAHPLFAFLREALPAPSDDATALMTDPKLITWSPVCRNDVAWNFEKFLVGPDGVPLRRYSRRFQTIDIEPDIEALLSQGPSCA
Chain of Phospholipid hydroperoxide glutathione peroxidase GPX4 (Homo sapiens) (P36969 whole entry, looked up): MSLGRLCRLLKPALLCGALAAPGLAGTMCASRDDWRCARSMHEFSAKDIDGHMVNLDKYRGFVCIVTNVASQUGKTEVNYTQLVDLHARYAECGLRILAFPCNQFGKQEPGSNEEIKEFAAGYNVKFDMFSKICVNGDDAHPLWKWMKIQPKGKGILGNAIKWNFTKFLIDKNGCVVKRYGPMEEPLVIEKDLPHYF
Chain of Peroxisome proliferator-activated receptor delta (Homo sapiens) (Q03181 whole entry, looked up): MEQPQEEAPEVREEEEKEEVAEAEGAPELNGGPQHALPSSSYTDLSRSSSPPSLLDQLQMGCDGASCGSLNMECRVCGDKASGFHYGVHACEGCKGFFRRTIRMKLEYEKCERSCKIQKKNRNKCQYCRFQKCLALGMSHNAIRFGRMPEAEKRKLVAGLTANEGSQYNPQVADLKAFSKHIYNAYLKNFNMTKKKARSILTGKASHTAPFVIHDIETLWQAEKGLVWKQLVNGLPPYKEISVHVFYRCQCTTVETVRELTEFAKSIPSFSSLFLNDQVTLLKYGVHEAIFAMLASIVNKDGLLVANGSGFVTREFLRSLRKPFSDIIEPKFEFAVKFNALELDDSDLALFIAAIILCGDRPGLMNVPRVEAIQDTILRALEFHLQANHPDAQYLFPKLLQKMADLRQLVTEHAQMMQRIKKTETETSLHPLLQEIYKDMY
Chain of Bile acid receptor (Homo sapiens) (Q96RI1 whole entry, looked up): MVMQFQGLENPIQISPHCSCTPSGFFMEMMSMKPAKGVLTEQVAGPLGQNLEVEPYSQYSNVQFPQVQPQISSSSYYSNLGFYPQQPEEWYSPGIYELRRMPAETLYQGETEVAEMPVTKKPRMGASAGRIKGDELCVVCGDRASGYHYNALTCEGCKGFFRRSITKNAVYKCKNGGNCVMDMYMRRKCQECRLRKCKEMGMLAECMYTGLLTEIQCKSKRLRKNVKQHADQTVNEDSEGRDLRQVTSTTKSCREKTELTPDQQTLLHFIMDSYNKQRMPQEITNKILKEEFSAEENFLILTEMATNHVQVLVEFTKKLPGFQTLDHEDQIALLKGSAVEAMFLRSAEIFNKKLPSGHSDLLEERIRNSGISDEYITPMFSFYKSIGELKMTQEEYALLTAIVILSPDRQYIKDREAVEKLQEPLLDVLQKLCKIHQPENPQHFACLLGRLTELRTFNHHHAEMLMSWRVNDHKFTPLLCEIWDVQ
Chain of Thyroid hormone receptor beta (Homo sapiens) (P10828 whole entry, looked up): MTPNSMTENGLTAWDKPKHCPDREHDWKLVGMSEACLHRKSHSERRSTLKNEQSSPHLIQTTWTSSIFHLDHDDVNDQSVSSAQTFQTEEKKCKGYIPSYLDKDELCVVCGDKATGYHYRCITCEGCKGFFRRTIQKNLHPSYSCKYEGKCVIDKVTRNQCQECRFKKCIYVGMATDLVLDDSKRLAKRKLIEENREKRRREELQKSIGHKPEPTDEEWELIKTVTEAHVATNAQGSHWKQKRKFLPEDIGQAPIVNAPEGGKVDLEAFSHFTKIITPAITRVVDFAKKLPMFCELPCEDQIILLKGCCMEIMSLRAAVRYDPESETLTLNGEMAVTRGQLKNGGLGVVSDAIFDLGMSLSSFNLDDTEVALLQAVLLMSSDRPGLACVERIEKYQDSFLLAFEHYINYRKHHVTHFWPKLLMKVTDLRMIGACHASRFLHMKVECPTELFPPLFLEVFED
Chain of Nuclear receptor subfamily 1 group I member 3 (Homo sapiens) (Q14994 whole entry, looked up): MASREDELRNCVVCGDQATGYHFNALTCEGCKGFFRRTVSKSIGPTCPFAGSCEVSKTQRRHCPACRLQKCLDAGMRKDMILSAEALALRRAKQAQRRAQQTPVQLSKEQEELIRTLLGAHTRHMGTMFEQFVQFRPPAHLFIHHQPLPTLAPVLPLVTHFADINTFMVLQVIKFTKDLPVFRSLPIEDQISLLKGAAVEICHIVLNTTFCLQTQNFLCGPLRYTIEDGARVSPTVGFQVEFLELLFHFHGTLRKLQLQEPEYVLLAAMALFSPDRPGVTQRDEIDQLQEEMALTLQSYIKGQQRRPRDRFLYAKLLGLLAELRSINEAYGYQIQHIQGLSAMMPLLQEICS

CC(C)=CCC/C(C)=C/CC/C(C)=C/CC/C(C)=C/CC1=C(C)C(=O)c2ccccc2C1=O
Potency [1]: inactive
Potency [2]: inactive
Potency [3]: inactive
Potency [4]: inactive
Potency [5]: inactive
Potency [6]: inactive
Potency [7]: inactive

C=Cc1ccccc1
outcome [8]: inactive
outcome [9]: inactive
Potency [10]: inactive
Potency [1]: inactive
Potency [2]: inactive
Potency [3]: inactive
Potency [4]: inactive
Potency [5]: inactive
activity change, negative = inhibition [11]: -16.9%

OB1OCc2cc(F)ccc21
remaining parasite growth % (stronger effect = lower value) [12]: 85.7%
activity, percent of control [13]: 91.5%
remaining proliferation (% of control), lower = more inhibition [14]: 40.3%
Potency [1]: inactive
Potency [2]: inactive
Potency [3]: inactive
Potency [4]: inactive
Potency [5]: inactive
activity change, negative = inhibition [11]: -25.6%

CN[C@@H]1[C@H](O)[C@H](O[C@@H]2[C@H](O)[C@@H](O[C@H]3O[C@H]([C@@H](C)NC)CC[C@H]3N)[C@@H](N)C[C@H]2N)OC[C@]1(C)O
parasite growth, % of DMSO control [15]: 81.2%
parasite growth remaining, % of DMSO control (lower = more inhibition) [16]: 98.7%
parasite growth, % of control (lower = inhibition) [17]: 196%
outcome [1]: inactive [at 11.4 µM]
activity change, negative = cytotoxicity [2]: -2.83% [at 11.4 µM] (inactive)
outcome [3]: inactive [at 11.4 µM]
activity change, negative = cytotoxicity [4]: -14.2% [at 11.4 µM] (inactive)
activity change, negative = cytotoxicity [5]: -14.3% [at 11.3 µM] (inactive)
activity change, negative = inhibition [11]: -8.26% [at 11.3 µM]

O=c1ccc2cc(O[C@@H]3O[C@H](CO)[C@H](O)[C@H](O)[C@H]3O)c(O)cc2o1
Potency [1]: inactive
Potency [2]: inactive
Potency [3]: inactive
Potency [4]: inactive
Potency [5]: inactive
Potency [11]: inactive
Potency [18]: 16.1 µM (active)
Potency [19]: 25.5 µM (active)

O=CCCCC=O
activation [20]: -2.56% (inactive)
outcome [8]: inactive
Potency [1]: inactive
Potency [2]: inactive
Potency [3]: inactive
Potency [4]: inactive
Potency [5]: inactive

O=C([O-])C[O-].[Pt+2]
Potency [1]: inactive
Potency [2]: inactive
Potency [3]: inactive
Potency [4]: inactive
Potency [5]: inactive
Potency [11]: inactive
activity change, negative = inhibition [11]: -22.9% [at 27.1 µM]

O[C@@H]([C@H](O)[C@@H](O)CBr)[C@@H](O)CBr
activation [20]: -2.21% (inactive)
outcome [8]: inactive
Potency [1]: inactive
Potency [2]: inactive
Potency [3]: inactive
Potency [4]: inactive
Potency [5]: inactive
Potency [11]: inactive

CC1(C)S[C@@H]2[C@H](N)C(=O)N2[C@@H]1C(=O)O
outcome [1]: inactive [at 5.34 µM]
outcome [2]: inactive [at 5.34 µM]
outcome [3]: inactive [at 5.34 µM]
outcome [4]: inactive [at 5.34 µM]
outcome [5]: inactive [at 5.25 µM]
outcome [11]: inactive [at 5.25 µM]
activity, negative = inhibition [18]: 1.27% [at 4.49 µM] (inactive)
outcome [19]: inactive [at 4.52 µM]

C/C=C/C=C/C(=O)O
outcome [8]: inactive
Potency [1]: inactive
Potency [2]: inactive
Potency [3]: inactive
Potency [4]: inactive
Potency [5]: inactive
Potency [11]: inactive

CCCCOc1ccc(C[N+]2(C)C3CCC2CC(OC(=O)[C@H](CO)c2ccccc2)C3)cc1 (stereo partly drawn)
Potency [1]: inactive
Potency [2]: inactive
Potency [3]: inactive
Potency [4]: inactive
Potency [5]: inactive
activity change, negative = inhibition [11]: -21.1%
Potency [18]: inactive
Potency [19]: inactive

CC[N+]1(C)C2CC(OC(=O)[C@H](CO)c3ccccc3)CC1[C@@H]1O[C@H]21 (stereo partly drawn)
Potency [1]: inactive
Potency [2]: inactive
Potency [3]: inactive
Potency [4]: inactive
Potency [5]: inactive
activity change, negative = inhibition [11]: -33.5%
Potency [18]: inactive
Potency [19]: inactive

CNC(C)CC1CCCC1 (stereo not drawn)
Potency [1]: inactive
Potency [2]: inactive
Potency [3]: inactive
Potency [4]: inactive
Potency [5]: inactive
Potency [11]: inactive
Potency [18]: inactive
Potency [19]: inactive

CCN(C)C(C)C(O)c1ccccc1 (stereo not drawn)
Potency [1]: inactive
Potency [2]: inactive
Potency [3]: inactive
Potency [4]: inactive
Potency [5]: inactive
activity change, negative = inhibition [11]: -6%
Potency [18]: inactive
Potency [19]: inactive

C=C/C=C/CC1=C(C)[C@H](OC(=O)[C@H]2[C@H](/C=C(\C)C(=O)OC)C2(C)C)CC1=O
Potency [1]: inactive
Potency [2]: inactive
Potency [3]: inactive
Potency [4]: inactive
Potency [5]: inactive
Potency [18]: inactive
Potency [19]: inactive

COc1ccc(C(=O)Nc2ccccc2CCC2CCCCN2C)cc1 (stereo not drawn)
Potency [1]: inactive
Potency [2]: inactive
Potency [3]: inactive
Potency [4]: inactive
activity change, negative = inhibition [11]: -20%

CCOc1ccc(Cc2cc([C@@]34OC[C@@](CO)(O3)[C@@H](O)[C@H](O)[C@H]4O)ccc2Cl)cc1
Potency [1]: inactive
Potency [2]: inactive
Potency [3]: inactive
Potency [4]: inactive
activity change, negative = inhibition [11]: -29.2%

CN(C)Cc1ccccc1
outcome [8]: inactive
Potency [1]: inactive
Potency [2]: inactive
Potency [3]: inactive
Potency [4]: inactive
Potency [5]: inactive

CC(=O)Nc1c(I)c(C(=O)O)c(I)c(N(C)C(C)=O)c1I
Potency [1]: inactive
Potency [2]: inactive
Potency [3]: inactive
Potency [4]: inactive
activity change, negative = inhibition [11]: -20.3%

CCOC(=O)O[C@]1(C(=O)COC(=O)CC)CC[C@H]2[C@@H]3CCC4=CC(=O)C=C[C@]4(C)[C@H]3[C@@H](O)C[C@@]21C
Potency [1]: inactive
Potency [2]: inactive
Potency [3]: inactive
Potency [4]: inactive
Potency [11]: inactive

COc1ccc(C[C@H](C)NC[C@@H](O)c2ccc(O)c(NC=O)c2)cc1
Potency [1]: inactive
Potency [2]: inactive
Potency [3]: inactive
Potency [4]: inactive
activity change, negative = inhibition [11]: -27.6%

CCC(CC)[C@H](NC(C)=O)[C@@H]1[C@H](O)[C@@H](C(=O)O)C[C@H]1N=C(N)N
outcome [1]: inactive [at 0.573 µM]
outcome [2]: inactive [at 0.573 µM]
outcome [3]: inactive [at 0.573 µM]
outcome [4]: inactive [at 0.573 µM]
activity change, negative = inhibition [11]: -12.4% [at 0.702 µM]

CS(=O)(=O)c1ccc([C@@H](O)[C@@H](COC(=O)CN)NC(=O)C(Cl)Cl)cc1
Potency [1]: inactive
Potency [2]: inactive
Potency [3]: inactive
Potency [5]: inactive
